Hit rate of the full screen: of about 400,000 compounds, about 2,100 (0.53%) were called active. About 14% were inconclusive and are not listed. No rule for the calls is given here. For the sample, actives were picked, then their nearest neighbours and some compounds at random.

The target of the assay is Ataxin-2 (Homo sapiens) (UniProt Q99700). The assay is described as follows: qHTS for Inhibitors of ATXN expression. Format: functional.
Sequence of Ataxin-2 (Homo sapiens) (Q99700 whole entry): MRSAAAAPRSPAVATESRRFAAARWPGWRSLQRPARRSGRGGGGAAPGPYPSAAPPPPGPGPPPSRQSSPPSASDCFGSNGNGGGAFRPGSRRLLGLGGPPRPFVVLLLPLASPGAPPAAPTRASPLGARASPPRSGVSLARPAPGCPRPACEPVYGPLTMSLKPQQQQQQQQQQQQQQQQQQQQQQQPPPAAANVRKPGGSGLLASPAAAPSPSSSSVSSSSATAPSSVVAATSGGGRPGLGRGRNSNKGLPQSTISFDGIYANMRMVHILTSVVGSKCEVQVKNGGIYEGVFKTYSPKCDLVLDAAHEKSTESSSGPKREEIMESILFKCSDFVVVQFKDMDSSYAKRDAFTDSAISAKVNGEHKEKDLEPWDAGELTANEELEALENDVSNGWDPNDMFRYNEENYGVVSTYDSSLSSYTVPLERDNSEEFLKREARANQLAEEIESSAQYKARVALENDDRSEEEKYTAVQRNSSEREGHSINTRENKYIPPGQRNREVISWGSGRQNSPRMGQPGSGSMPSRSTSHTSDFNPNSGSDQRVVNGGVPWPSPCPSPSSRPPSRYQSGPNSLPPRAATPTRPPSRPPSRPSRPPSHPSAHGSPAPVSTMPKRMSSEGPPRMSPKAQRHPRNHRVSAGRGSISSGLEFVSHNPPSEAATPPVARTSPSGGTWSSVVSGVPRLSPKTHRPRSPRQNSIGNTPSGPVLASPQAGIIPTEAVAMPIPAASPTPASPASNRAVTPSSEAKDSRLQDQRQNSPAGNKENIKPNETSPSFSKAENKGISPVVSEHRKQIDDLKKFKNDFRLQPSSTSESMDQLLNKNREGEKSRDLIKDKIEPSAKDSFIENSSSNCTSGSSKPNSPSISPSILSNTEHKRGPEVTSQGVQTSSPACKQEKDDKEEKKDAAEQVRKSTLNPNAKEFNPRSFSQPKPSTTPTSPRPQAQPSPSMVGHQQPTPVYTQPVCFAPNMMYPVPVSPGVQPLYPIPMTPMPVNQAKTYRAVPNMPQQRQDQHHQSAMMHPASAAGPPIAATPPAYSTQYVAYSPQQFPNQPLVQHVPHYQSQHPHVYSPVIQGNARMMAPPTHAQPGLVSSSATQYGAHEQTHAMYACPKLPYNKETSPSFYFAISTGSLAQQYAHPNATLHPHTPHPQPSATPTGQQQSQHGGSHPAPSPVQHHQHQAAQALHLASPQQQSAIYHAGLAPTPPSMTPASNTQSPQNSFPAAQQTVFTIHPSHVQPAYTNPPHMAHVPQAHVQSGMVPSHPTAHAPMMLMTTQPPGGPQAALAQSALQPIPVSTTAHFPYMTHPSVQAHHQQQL
`CCOC(=O)c1c(NC(=O)c2ccccc2Cl)sc2c1CCc1ccccc1-2`: the Potency result was “inactive”.

As for `CCCCCOc1ccc(CSC2=NCCN2)cc1[N+](=O)[O-]`, the Potency is 35.5 µM (active).

As for `O=c1oc2c(CN3CCN(CCO)CC3)c(O)ccc2cc1-c1ccccn1`, the Potency entry is “inactive”.

Take `CN(CC(=O)Nc1ccc(Cl)cc1)CC(=O)N1CCc2ccccc21`: the Potency entry is “inactive”.

In the case of `COc1cccc(-c2ccc3c(N)c(C(=O)Nc4ccc(Cl)cc4F)sc3n2)c1`, the Potency result was “inactive”.

With `O=C(Nc1cccc(-c2cn3ccccc3n2)c1)c1cccc(Cl)c1`, the Potency was 39.8 µM (active).

Turning to `CC(=O)N1CCC(c2c[nH]c3ccccc23)CC1`, the Potency entry was “inactive”.

For `CCOc1ccccc1C1C(C(=O)OC)=CN(C)C=C1C(=O)OC`, the Potency result was “inactive”.

As to `Cc1cccc(C2=NN(c3ccccc3)[C@H](CO)[C@H]2c2ccccc2)c1`, the Potency entry is “inactive”.

As for `C=C1CC2(OC1=O)c1ccccc1CCc1ccccc12`, the Potency was 5.97 µM (active).

As for `Cc1c(C(=O)Nc2ccc3c(c2)OCCO3)sc2nc(-c3ccccc3)cn12`, the Potency is 39.8 µM (active).

Take `COc1ccccc1NC(=O)c1sc2nc(C)c(C(=O)Nc3ccc(C)cc3C)c(-c3cccs3)c2c1N`: the Potency result is “inactive”.

For the compound `CCCN(CC(=O)Nc1ccc(F)c(F)c1F)C(=O)Cc1ccc(OC)c(S(=O)(=O)N2CCOCC2)c1`, the Potency entry was “inactive”.

In the case of `CCc1ccc(C2c3c(-c4ccccc4O)n[nH]c3C(=O)N2Cc2cccnc2)cc1` (centres undefined), the Potency is 22.4 µM (active).

On to `O=C(CCl)N1c2ccccc2Sc2c1ccc1ccccc21`, for which the Potency is 26.7 µM (active).

On to `Nc1nc(O)c(NC=O)c(Nc2ccc(Cl)cc2)n1`, for which the Potency entry was “inactive”.

Regarding `COc1cc2cc(C(N)=O)c(N)nc2cc1OC`, the Potency entry was “inactive”.

Regarding `O=C(CCc1ccccc1)NC(c1cccs1)c1cc(Cl)c2cccnc2c1O` (centres undefined), the Potency entry was “inactive”.

In the case of `CCOc1cc(CNC(C)(C)CO)cc(Br)c1OCc1ccc(Cl)cc1Cl`, the Potency was 39.8 µM (active).

`Cc1nn(CC(=O)NCCCN2CCCCC2)c(=O)c2cccn12`: the Potency entry is “inactive”.

In the case of `CN(C)CCCN(C(=O)c1ccc2c(c1)CCCC2)c1nc2ccc(Cl)cc2s1`, the Potency was 31.6 µM (active).

For the compound `O=C(NCCc1ccc(F)cc1)c1cccc2c1C(=O)c1ccc(N3CCC(Cc4ccccc4)CC3)cc1S2(=O)=O`, the Potency entry was “inactive”.

As to `CCS(=O)(=O)N1CCN(Cc2c[nH]c3ccccc23)CC1`, the Potency result is “inactive”.

Turning to `C=C1C(=O)[C@]23C[C@H]1CC[C@H]2[C@]1(C)[C@@H](OC(C)=O)CC[C@@](C)(C(=O)O)[C@H]1C[C@@H]3O`, the Potency is 11.2 µM (active).

In the case of `O=C(/C=C/c1cc(Br)ccc1O)c1ccco1`, the Potency is 39.8 µM (active).

Regarding `CCOC(=O)c1cc2c(=O)n3ccccc3nc2n(Cc2ccco2)/c1=N\C(=O)c1ccc(F)cc1`, the Potency entry is “inactive”.

For the compound `CCn1nc(NC(=O)C2CCCO2)c2cc3cccc(C)c3nc21` (centres undefined), the Potency result is “inactive”.

With `CC(C)N1C/C(=C/c2ccsc2)C(=O)/C(=C/c2ccsc2)C1`, the Potency was 39.8 µM (active).

Turning to `Clc1cccc(N2CCN(Cc3nnc(-c4ccccc4)o3)CC2)c1`, the Potency result was “inactive”.

Take `CC1CCN(C(=O)c2ccc3c(c2)C(=O)c2ccccc2-3)CC1`: the Potency result was “inactive”.

`CCN(CC)C(=O)[C@H]1CC(CC(=O)NCc2cccc(C(F)(F)F)c2)C(=O)N2CCc3c([nH]c4ccccc34)[C@]12C` (some centres undefined): the Potency was 22.4 µM (active).

On to `CCOc1cc(/C=N/NC(=O)C(C)Sc2ccccc2)ccc1O` (centres undefined), for which the Potency entry is “inactive”.

In the case of `CC(C)(C)c1nc2ccccc2c2nnc(SCC(=O)Nc3nc4ccccc4s3)n12`, the Potency was 35.5 µM (active).

On to `O=S(=O)(c1ccc(S)nc1)N1CCCCC1`, for which the Potency entry is “inactive”.

For `Cc1nc(N2N=C(c3ccc(Cl)cc3)CC2c2ccco2)sc1C(=O)N(C)C` (centres undefined), the Potency result was “inactive”.

Turning to `COC(=O)c1cccc(C(=O)NCc2nc(-c3cccc(NC(=O)c4ccoc4C)c3)oc2C)c1`, the Potency is 31.6 µM (active).

Take `Cc1ccccc1-n1c2nc(=O)n(C)c(=O)c-2cc2ccccc21`: the Potency entry is “inactive”.

`CCn1cc(C(=O)OC)c(=O)c2cc(S(=O)(=O)N(C)C3CCCCC3)ccc21`: the Potency entry was “inactive”.

For `O=C(CN(Cc1ccccc1)C(=O)c1csnn1)NCCc1ccccc1`, the Potency entry is “inactive”.

As for `Nc1nc(O)cc(N=Nc2ccc(O)cc2)n1`, the Potency is 17.8 µM (active).

Regarding `Cc1cccn2c(=O)c3cc(C(=O)NCc4cccnc4)c(=N)n(CCCO)c3nc12`, the Potency entry is “inactive”.

As for `CN(Cc1ccon1)C(=O)CC1C(=O)NCCN1CC(C)(C)C` (centres undefined), the Potency entry is “inactive”.

Turning to `CC(C)CC(N)c1csc(Nc2cc(Oc3ccccc3)ncn2)n1` (centres undefined), the Potency was 39.8 µM (active).

`CC(=O)NCc1ccc(C(=O)CCl)s1`: the Potency is 16.8 µM (active).

Take `Cc1ccc(-n2ncc(C(=O)NCCN3CCc4ccccc4C3)c2C2CCN(C(=O)OC(C)(C)C)CC2)c(C)c1`: the Potency is 20 µM (active).

Take `CCCCC[C@@H](C)N1C[C@@H](COCc2ccccc2)Oc2cc(N3CC[C@@H](O)C3)ccc2S1(=O)=O`: the Potency is 25.1 µM (active).

With `CCCN1C/C(=C/c2cccc([N+](=O)[O-])c2)C(=O)/C(=C/c2cccc([N+](=O)[O-])c2)C1`, the Potency was 4.47 µM (active).

`CC(C)N1CC(C(=O)Nc2cccc([N+](=O)[O-])c2)CC1=O` (centres undefined): the Potency entry is “inactive”.

Take `COc1cc(/C=C/C(=O)OCC(=O)NC2CCS(=O)(=O)C2)ccc1OC(F)F` (centres undefined): the Potency entry was “inactive”.

For the compound `COc1ccc(C2=CC(c3ccc(Cl)cc3)n3cnnc3N2)cc1OC` (centres undefined), the Potency result is “inactive”.

On to `CN1CCc2c(sc3c2C(=O)NC(c2ccccc2)N3)C1` (centres undefined), for which the Potency result was “inactive”.

With `COc1ccccc1C1c2c(-c3ccc(Cl)cc3)n[nH]c2C(=O)N1c1ccc(C)cc1` (centres undefined), the Potency was 39.8 µM (active).

For `COc1ccc(-c2nc(NC(=O)c3ccc(OCC(=O)N4CCOCC4)c(OC)c3)sc2C)cc1`, the Potency was 15.8 µM (active).

`CCOC(=O)c1cc2c(=O)n3ccccc3nc2n(Cc2ccco2)/c1=N\C(=O)c1cccc(Br)c1`: the Potency result is “inactive”.

With `CNC(=O)CSc1nc2ccccc2c(=O)n1C1CCCCC1`, the Potency result was “inactive”.

As for `CCn1cnc2c1c(=O)n(CC(=O)NN)c(=O)n2Cc1ccccc1`, the Potency result is “inactive”.

As for `N#CCCN(Cc1ccccc1)C(C(=O)NC1CCCCC1)c1cc2ccccc2o1` (centres undefined), the Potency was 39.8 µM (active).

For the compound `O=C(O)CCSc1nnc(CNc2ccc(Cl)cc2)n1Cc1ccccc1`, the Potency result was “inactive”.

As to `CCOc1cc2c(cc1/C=C1/NC(=O)N(CC(=O)OC)C1=O)OCO2`, the Potency entry was “inactive”.

Consider `CCOc1cc(/C=C2\CN(C)C/C(=C\c3ccc(O)c(OCC)c3)C2=O)ccc1O`, for which the Potency is 15.8 µM (active).

Turning to `CC(=O)Nc1ccc(N2C(=O)c3cccc4c(O)ccc(c34)C2=O)cc1`, the Potency entry is “inactive”.

Take `Cc1c(-c2ccccc2)cnc2c(C)cccc12`: the Potency result is “inactive”.

For the compound `Cc1cccc(N2CC(C(=O)Nc3ccc(S(=O)(=O)Nc4nccs4)cc3)CC2=O)c1C` (centres undefined), the Potency result is “inactive”.

Take `O=C1C=CC2(O[C@H](c3ccccc3)[C@@H](c3ccccc3)O2)[C@H](Sc2ccccc2O)C1`: the Potency was 2 µM (active).

With `COc1cccc(/C=N/NC(=S)Nc2cccc(C(=O)O)c2)c1O`, the Potency result was “inactive”.

Consider `CSc1nnc(NC(=O)c2nc(S(=O)(=O)Cc3ccccc3)ncc2Cl)s1`, for which the Potency was 28.2 µM (active).

For `COc1cc(/C=C2/C(=N)N3N=C(CC(=O)N4CCOCC4)SC3=NC2=O)ccc1OCc1ccccc1`, the Potency result was “inactive”.

As for `O=c1c2c(-c3ccccc3)csc2nc2c3ccccc3c(NCCN3CCOCC3)nn12`, the Potency result was “inactive”.

For `CCN1CCC(O)(/C=C/c2ccc(C)cc2)C(C(=O)/C=C/c2ccc(C)cc2)C1` (centres undefined), the Potency was 31.6 µM (active).

As for `COc1ccc(C(=O)NN=C2CCCC2)cc1`, the Potency result was “inactive”.

In the case of `CCN1CCSc2ccc(C(=O)NCc3ccccc3F)cc21`, the Potency result is “inactive”.

Regarding `COc1ccccc1N1CCN(C2CCCN(C(=O)c3csc(C)n3)C2)CC1` (centres undefined), the Potency result was “inactive”.

On to `Cc1cccc(Nc2nc(NCc3ccco3)c3ccccc3n2)c1`, for which the Potency is 25.1 µM (active).

On to `CCCCCCCCCCOC(=O)Cn1c(COc2ccc(Cl)cc2)[n+](C)c2ccccc21`, for which the Potency is 25.1 µM (active).

With `CCOc1ccc(-c2ccc(/C=C3/C(=N)N4C=CSC4=NC3=O)o2)c([N+](=O)[O-])c1`, the Potency is 31.6 µM (active).

As to `N#Cc1c2ccc(OCC(N)=O)cc2n2ccccc12`, the Potency entry was “inactive”.

Take `Cc1c(NS(=O)(=O)c2cc([N+](=O)[O-])ccc2Cl)c(=O)n(-c2ccccc2)n1C`: the Potency entry was “inactive”.

`N=c1c(C(=O)NCC2CCCO2)cc2c(=O)n3ccccc3nc2n1CCCO` (centres undefined): the Potency result is “inactive”.

As for `CCOc1ccccc1N(C)C(=O)c1cc2c(=O)n(CC)c3ccccc3c2s1`, the Potency was 39.8 µM (active).

Regarding `Cc1ccc2nc(N3CCN(C)CC3)c(C=O)c(=O)n2c1`, the Potency result is “inactive”.

As for `O=C(c1ccc(Cl)cc1)C1CCN(C(=O)c2ccccc2F)CC1`, the Potency result was “inactive”.

Turning to `CCCCCN1C(C(=O)c2ccccc2)=C(NC(=O)c2ccc(OC)c(OC)c2)c2ccccc2S1(=O)=O`, the Potency entry was “inactive”.

For the compound `Nc1c(C(=O)Nc2ccc(S(=O)(=O)N3CCCC3)cc2)sc2nc3ccc(OC(F)(F)F)cc3cc12`, the Potency was 4.47 µM (active).

In the case of `CCOC(=O)Cc1csc(NC(=O)c2ccc3ncsc3c2)n1`, the Potency was 35.5 µM (active).

The record behind these values is ChEMBL document CHEMBL1201862, “PubChem BioAssay data set” (2004).
